# Records with an inconclusive call do not appear. Activity calls are given as the source filed them. The call rests on the fitted dose curve; in most records, active means well fitted curve in the direction sought with a large enough effect; inconclusive means small, poorly fitted or top-dose-only effect, or another doubt; inactive means no such curve, though single readings can be large; an effect the other way counts as inactive or inconclusive.
# Columns and labels:
# [1] = qHTS of pediatric cancer cell lines to identify multiple opportunities for drug repurposing: Primary screen for Rh30 cells (AID 1347107); further: nearly all actives have a fitted effect of over 75% in size
# Method in brief: (§1)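 Viability after 48 h compound treatment at 37C, 500-1,000 cells/well, read as ATP luminescence with CellTiter-Glo. Primary screens used 11-point (MIPE, 0.78 nM-46 µM) or 8-point (NPC, 0.59 nM-46 µM) final concentrations; follow-up screens used 11-point dilutions.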
# [2] = qHTS of pediatric cancer cell lines to identify multiple opportunities for drug repurposing: Primary screen for Rh41 cells (AID 1347108); further: nearly all actives have a fitted effect of over 70% in size
# Method in brief: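 ATP-based luminescence (CellTiter-Glo) quantifies viability after a 48-hour exposure. Compounds are dosed across 8 or 11 final concentrations; DMSO and 2.3 µM bortezomib serve as controls.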
# [3] = qHTS of pediatric cancer cell lines to identify multiple opportunities for drug repurposing: Confirmatory screen for NB1643 cells (AID 1347109); further: nearly all actives have a fitted effect of over 45% in size
# Method in brief: as §1
# [4] = qHTS of pediatric cancer cell lines to identify multiple opportunities for drug repurposing: Confirmatory screen for A673 cells (AID 1347110); further: nearly all actives have a fitted effect of over 65% in size
# Method in brief: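 A673 cells at 500-1,000 cells/well were dosed 5 h after plating, in dilution series up to 46 uM final; primary runs used 8 or 11 points and confirmatory runs used 11 points. Viability was read by CellTiter-Glo luminescence after 48 h, against DMSO and 2.3 uM bortezomib controls.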
# [5] = qHTS of pediatric cancer cell lines to identify multiple opportunities for drug repurposing: Confirmatory screen for SK-N-MC cells (AID 1347111);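 further: cells exposed to compound for 48 h before the readout; nearly all actives have a fitted effect of over 70% in size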
# Method in brief: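 SK-N-MC cells at 500-1,000 cells/well in growth media were pre-incubated 5 h, then exposed to compounds at 11-point dilutions for 48 h at 37 degrees C, 5% CO2. Viability was read as CellTiter-Glo luminescence.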
# [6] = qHTS of pediatric cancer cell lines to identify multiple opportunities for drug repurposing: Confirmatory screen for BT-12 cells (AID 1347112); further: nearly all actives have a fitted effect of over 55% in size
# Method in brief: as §1
# [7] = qHTS of pediatric cancer cell lines to identify multiple opportunities for drug repurposing: Confirmatory screen for LAN-5 cells (AID 1347113); further: nearly all actives have a fitted effect of over 65% in size
# Method in brief: as §1
# [8] = qHTS of pediatric cancer cell lines to identify multiple opportunities for drug repurposing: Confirmatory screen for SJ-GBM2 cells (AID 1347116); further: nearly all actives have a fitted effect of over 60% in size
# Method in brief: (§2)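 Viability measured as metabolically active cells via CellTiter-Glo luminescence following 48 hours of compound exposure, 11-point dilutions in confirmatory testing. 500-1,000 cells/well plated 5 hours before dosing; controls were DMSO and 2.3 µM bortezomib.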
# [9] = qHTS of pediatric cancer cell lines to identify multiple opportunities for drug repurposing: Confirmatory screen for NB-EBc1 cells (AID 1347115); further: nearly all actives have a fitted effect of over 45% in size
# Method in brief: as §1
# [10] = qHTS of pediatric cancer cell lines to identify multiple opportunities for drug repurposing: Confirmatory screen for DAOY cells (AID 1347114); further: nearly all actives have a fitted effect of over 65% in size
# Method in brief: as §2
# Potency means the concentration at half of the fitted maximal effect.
smiles,measurement,setting,value
CC(C)(C)c1cnc(CSc2cnc(NC(=O)C3CCNCC3)s2)o1,Potency,[1],inactive
same,Potency,[2],0.59 µM (active)
same,Potency,[3],0.165 µM (active)
same,Potency,[4],0.414 µM (active)
same,Potency,[5],0.329 µM (active)
same,Potency,[6],0.369 µM (active)
same,Potency,[7],0.261 µM (active)
same,Potency,[8],0.414 µM (active)
CC1=C(CO)C(=O)O[C@@H]([C@@H](C)[C@H]2CC[C@H]3[C@@H]4C[C@H]5O[C@]56[C@@H](O)C=CC(=O)[C@]6(C)[C@@H]4CC[C@]23C)C1,Potency,[1],2.35 µM (active)
same,Potency,[2],1.18 µM (active)
same,Potency,[4],18.5 µM (active)
same,Potency,[5],inactive
same,Potency,[6],10.4 µM (active)
same,Potency,[8],inactive
CC(C)C[C@H](NC(=O)CNC(=O)c1cc(Cl)ccc1Cl)B(O)O,Potency,[1],1.87 µM (active)
same,Potency,[2],0.469 µM (active)
same,Potency,[4],0.465 µM (active)
same,Potency,[5],inactive
same,Potency,[6],0.465 µM (active)
same,Potency,[8],0.185 µM (active)
CC=C1NC(=O)[C@H]2CSSCCC=C[C@H](CC(=O)N[C@H](C(C)C)C(=O)N2)OC(=O)[C@H](C(C)C)NC1=O,Potency,[1],0.0296 µM (active)
same,Potency,[2],0.0148 µM (active)
same,Potency,[3],inactive
same,Potency,[4],inactive
same,Potency,[5],11.7 µM (active)
same,Potency,[7],inactive
same,Potency,[9],inactive
same,Potency,[8],inactive
CCc1c2c(nc3ccc(O)cc13)-c1cc3c(c(=O)n1C2)COC(=O)[C@]3(O)CC,Potency,[1],0.132 µM (active)
same,Potency,[2],0.235 µM (active)
same,Potency,[4],0.0657 µM (active)
same,Potency,[6],2.61 µM (active)
same,Potency,[8],inactive
Cc1ccc(C(=O)Nc2ccc(CN3CCN(C)CC3)c(C(F)(F)F)c2)cc1C#Cc1cnc2cccnn12,Potency,[1],14.8 µM (active)
same,Potency,[2],9.35 µM (active)
same,Potency,[4],4.65 µM (active)
same,Potency,[5],0.0033 µM (active)
same,Potency,[6],8.27 µM (active)
same,Potency,[10],8.27 µM (active)
Nc1ccccc1NC(=O)c1ccc(CNC(=O)OCc2cccnc2)cc1,Potency,[1],18.7 µM (active)
same,Potency,[2],3.72 µM (active)
same,Potency,[3],2.14 µM (active)
same,Potency,[4],13.5 µM (active)
same,Potency,[5],0.302 µM (active)
same,Potency,[7],2.69 µM (active)
same,Potency,[8],13.5 µM (active)
Nc1ccn([C@@H]2O[C@H](CO)[C@H](O)C2(F)F)c(=O)n1,Potency,[1],inactive
same,Potency,[2],inactive
same,Potency,[4],0.0585 µM (active)
CC1(C)CCC(c2ccc(Cl)cc2)=C(CN2CCN(c3ccc(C(=O)NS(=O)(=O)c4ccc(N[C@H](CCN5CCOCC5)CSc5ccccc5)c(S(=O)(=O)C(F)(F)F)c4)cc3)CC2)C1,Potency,[1],9.35 µM (active)
same,Potency,[2],5.9 µM (active)
same,Potency,[3],inactive
same,Potency,[4],8.27 µM (active)
same,Potency,[6],inactive
same,Potency,[7],inactive
same,Potency,[10],9.27 µM (active)
COc1cc2c(NC3CCN(C(C)C)CC3)nc(C3CCCCC3)nc2cc1OCCCN1CCCC1,Potency,[1],18.7 µM (active)
same,Potency,[2],11.8 µM (active)
same,Potency,[3],23.3 µM (active)
same,Potency,[4],18.5 µM (active)
same,Potency,[5],4.14 µM (active)
same,Potency,[10],9.27 µM (active)
CC[C@@H]1C(=O)N(C)c2cnc(Nc3ccc(C(=O)NC4CCC(N5CCN(CC6CC6)CC5)CC4)cc3OC)nc2N1C(C)C (some centres undefined),Potency,[1],16.6 µM (active)
same,Potency,[2],2.35 µM (active)
same,Potency,[3],inactive
same,Potency,[6],inactive
same,Potency,[7],inactive
same,Potency,[10],inactive
same,Potency,[8],inactive
COc1ccc(OC)c(-c2nnc3ccc(-c4ccc(OC)c(O[C@@H]5CCOC5)c4)nn23)c1,Potency,[2],20.9 µM (active)
same,Potency,[3],5.22 µM (active)
same,Potency,[4],10.4 µM (active)
same,Potency,[5],4.65 µM (active)
same,Potency,[6],inactive
CCC1=C[C@@H]2CN(C1)Cc1c([nH]c3ccccc13)[C@@](C(=O)OC)(c1cc3c(cc1OC)N(C)[C@@H]1[C@@](O)(C(=O)OC)[C@H](OC(C)=O)[C@]4(CC)C=CCN5CC[C@]31[C@@H]54)C2,Potency,[1],inactive
same,Potency,[4],0.329 µM (active)
same,Potency,[5],5.22 µM (active)
same,Potency,[10],0.657 µM (active)
same,Potency,[9],inactive
same,Potency,[8],5.22 µM (active)
CC(C)=CCCC(C)=CCCC(C)=CCSc1ccccc1C(=O)O,Potency,[2],4.69 µM (active)
CS(=O)(=O)c1ccc(-c2cnc(N)c(C(=O)Nc3ccccc3)n2)cc1,Potency,[2],inactive
O=C(NCCCNc1nc(Nc2cccc(NC(=O)N3CCCC3)c2)ncc1I)c1cccs1,Potency,[2],18.7 µM (active)
C=CC(=O)N1CCC[C@@H](n2nc(-c3ccc(Oc4ccccc4)cc3)c3c(N)ncnc32)C1,Potency,[1],11.8 µM (active)
same,Potency,[5],5.85 µM (active)
same,Potency,[6],inactive
same,Potency,[9],9.27 µM (active)
same,Potency,[8],inactive
CN[C@H]1CCc2cc(OC)c(OC)c(OC)c2-c2ccc(OC)c(=O)cc21,Potency,[1],inactive
same,Potency,[4],0.104 µM (active)
same,Potency,[6],0.147 µM (active)
same,Potency,[10],0.0465 µM (active)
O=C(O)c1ccc2c(c1)nc(Nc1cccc(Cl)c1)c1ccncc12,Potency,[2],14.8 µM (active)
CC1(C)CC(=O)c2c(C(F)(F)F)nn(-c3ccc(C(N)=O)c(NC4CCC(OC(=O)CN)CC4)c3)c2C1 (centres undefined),Potency,[2],0.372 µM (active)
